Test results: PubChem BioAssay (NCI)
About 79,000 compounds went through this panel and 15% of them were active in at least one assay; those are over-represented in the sample as a whole. Activity calls are given as the source filed them. No stated cut-off is given here; in the data, active means growth inhibition above about 70%; inactive means the rest.

Columns and labels:
[1] = NCI Yeast Anticancer Drug Screen. Data for the rad50 strain (AID 155);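 further: 0% = growth of vehicle-only cultures of the same strain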; settings: S. cerevisiae rad50 strain growth inhibition; at 50.0 µM; hits give high values
Outline: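 Genetically altered yeast (DNA repair pathway); compound treatment; growth inhibition vs vehicle ctrl.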

[2] = NCI Yeast Anticancer Drug Screen. Data for the mec2-1 strain (AID 157); settings: S. cerevisiae mec2-1 strain, at 50.0 µM, hits give high values
Outline: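 Mutant yeast (mec2-1) grown with compound; growth inhibition relative to vehicle control reported.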

[3] = NCI Yeast Anticancer Drug Screen. Data for the sgs1 mgt1 strain (AID 161);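 further: 0% = growth of cultures given vehicle only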; settings: S. cerevisiae sgs1 mgt1 strain, at 50.0 µM, hits give high values
Outline: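 This yeast growth screen uses a strain with defined DNA-repair lesions; compound-treated growth is compared with vehicle-treated growth.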

[4] = NCI Yeast Anticancer Drug Screen. Data for the cln2 rad14 strain (AID 165);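 further: 0% = growth equal to vehicle treated cultures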; settings: S. cerevisiae cln2 rad14 strain, at 50.0 µM, hits give high values
Outline: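 Readout is yeast growth inhibition versus vehicle-treated controls, using a strain with cln2 and rad14 alterations exposed to compound.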

[5] = NCI Yeast Anticancer Drug Screen. Data for the bub3 strain (AID 167); settings: S. cerevisiae bub3 mutant strain, at 50.0 µM, hits give high values
Outline: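 Yeast carrying a defined mutation is treated with each compound, and growth is compared with that of vehicle-exposed cells to give inhibition.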

[6] = NCI Yeast Anticancer Drug Screen. Data for the mlh1 rad18 strain (AID 175); settings: S. cerevisiae mlh1 rad18 strain growth inhibition; at 50.0 µM; hits give high values
Outline: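 Genetically defined yeast (DNA repair-deficient) exposed to compounds; growth inhibition determined relative to vehicle.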

Measured: growth inhibition

C/C(=N\O)c1ccc(OCc2cc(C(F)(F)F)cc(C(F)(F)F)c2)cc1
inactive: [1] -10.1% | [2] -26.2% | [3] -6.75% | [4] -1.5% | [5] -2.15% | [6] 7.5%

O=C(O)/C=C/c1ccccc1C(=O)O
inactive: [1] 11.3% | [2] -4.3% | [3] 4.05% | [4] -13.2% | [5] -11.4% | [6] 6.05%

O=C(Cc1nc2ccccc2[nH]c1=O)c1cccnc1
inactive: [1] -0.5% | [2] 8.25% | [3] 13.2% | [4] 1.55% | [5] -4.75% | [6] 16.3%

Cc1ccc2nnc(C)n2c1
inactive: [1] 10.7% | [2] 1.95% | [3] 1.85% | [4] 19.2% | [5] 24.9% | [6] -4.4%

CCCCCCn1ncc(=O)[nH]c1=O
inactive: [1] 4.2% | [2] -6.7% | [3] 2.75% | [4] -40.8% | [5] 6.6% | [6] 8.9%

CC(C)=CC(C)(O)c1nc2ccccc2s1 (stereo not drawn)
inactive: [1] -2.75% | [2] 21.7% | [3] 7.25% | [4] -6.95% | [5] 1.1% | [6] 5.2%

c1ccc(N=c2snc3scc(-c4ccccc4)n23)cc1
inactive: [1] 28.4% | [2] 6.95% | [3] 13.8% | [4] 17.6% | [5] 33.5% | [6] 16.6%

CCCC1CCCC1C (stereo not drawn)
inactive: [1] 4.3% | [2] 4.25% | [3] 8.45% | [4] 5.4% | [5] 17.4% | [6] -1.85%

CN1CNc2nc(N)n(C)c(=O)c2C1
inactive: [1] 11.2% | [2] -4.7% | [3] 11.4% | [4] 11.8% | [5] -6.5% | [6] 8.2%

CCCCCCSc1n[nH]c(=S)s1
inactive: [1] -4.25% | [2] 9.55% | [3] 18.4% | [4] 24.6% | [5] -5.2% | [6] 13.4%

C#CCn1c(=O)c2ccccc2n(CC#C)c1=O
inactive: [1] -10.3% | [2] -1.6% | [3] -6.3% | [4] 15.8% | [5] 9.05% | [6] 23.9%

NC(=O)NC(=O)c1ccccc1
inactive: [1] -10.4% | [2] -15.2% | [3] -10.2% | [4] -9.25% | [5] 3.55% | [6] -7.55%

Cc1ccc(S(=O)(=O)N2CCN(S(=O)(=O)c3ccc(C)cc3)COC2)cc1
inactive: [1] -1.1% | [2] -0.4% | [3] -5.15% | [4] -3.85% | [5] -1.6% | [6] -9.85%

CC(C)N(CC(=O)NC(=O)c1ccccc1)Cc1ccccc1
inactive: [1] 3.5% | [2] -8.4% | [3] -1.95% | [4] -30.1% | [5] -1.5% | [6] -11.7%

O/N=C(/C(=N\O)c1ccco1)c1ccco1
inactive: [1] -26.1% | [2] -46.5% | [3] -13.8% | [4] 2.45% | [5] -24.1% | [6] -8.3%

COc1ccc(C(OC2OC(n3cnc4c(=S)nc(N)[nH]c43)CC2OC(C)=O)(c2ccccc2)c2ccc(OC)cc2)cc1 (stereo not drawn)
inactive: [1] 17.9% | [2] 21.9% | [3] 11.2% | [4] -54.4% | [5] 23.4% | [6] 24.4%

Cc1ccc(S(=O)(=O)N/N=C(\c2nc3ccc([N+](=O)[O-])cc3[nH]c2=O)C(O)c2ccccc2Cl)cc1 (stereo not drawn)
inactive: [1] -1.2% | [2] -9.35% | [3] 11.6% | [4] 5.85% | [5] 10.3% | [6] 23.8%

CCCCCCCC/C=C\CCCCCCCC(=O)O
inactive: [1] 10.1% | [2] -23.1% | [3] -2.2% | [4] -22.9% | [5] -27.1% | [6] -15.7%

CCC(C)C(O)CC (stereo not drawn)
inactive: [1] -9.5% | [2] -8.55% | [3] 2.3% | [4] 19.4% | [5] 7.6% | [6] -16.2%

COc1ccc2c(c1)C(N)=C(c1ccccc1OC)C2=O
inactive: [1] -8.45% | [2] 3.9% | [3] 4.95% | [4] -8.15% | [5] -7.4% | [6] -38.5%

Cc1ccc(-c2n[nH]c(=O)n2N)cc1
inactive: [1] 3.5% | [2] -23% | [3] 0.85% | [4] 5.45% | [5] 0.45% | [6] 7.25%

CS(=O)CC(=N\N)/C(CS(C)=O)=N/N (stereo not drawn)
inactive: [1] -60% | [2] -20.8% | [3] -19.7% | [4] -21.4% | [5] -1.15% | [6] -5.75%

N#CC12CC3CC(CC(C3)C1)C2
inactive: [1] -3.9% | [2] -1.5% | [3] -15% | [4] -45% | [5] -9.3% | [6] 4.35%

CCc1ccccc1NC(=S)NC1CCCCC1
inactive: [1] -2.7% | [2] -8.85% | [3] 0.05% | [4] -18.5% | [5] 32.2% | [6] -5.6%

C=C1CC[C@H]2C(C)=CC[C@H]3C(=C)C(=O)O[C@@H]3[C@@H]12
inactive: [1] -36.4% | [2] -17% | [3] -24.1% | [4] -3.9% | [5] -15.4% | [6] -6%

CCCCCCCCCCCC(=O)N(C)CCS(=O)(=O)O
inactive: [1] 6.2% | [2] -28.8% | [3] 4.55% | [4] 13.1% | [5] -20.6% | [6] 8.45%

COc1cc(OC)c(NC(=O)ON2C(=O)c3ccccc3C2=O)cc1Cl
inactive: [1] 8.2% | [2] -1.75% | [3] -2.3% | [4] 11.8% | [5] 0.5% | [6] 24.6%

O=C(O)Cn1c(=O)n(CC(=O)O)c2ccccc21
inactive: [1] 6.85% | [2] -4.95% | [3] -4.2% | [4] -10% | [5] 3.25% | [6] -7.65%

OCCCNc1nc2cc(Br)ccc2c2ccc(Br)cc12
inactive: [1] 47.6% | [2] 4.75% | [3] 23.9% | [4] -3.65% | [5] 0.1% | [6] 19.1%

C=C(CCCC(C)OC(C)OCC)[Si](C)(C)C (stereo not drawn)
inactive: [1] -26.2% | [2] -52% | [3] -20.6% | [4] -7.15% | [5] -23.6% | [6] -37.9%

C=CCN1/C(=C(\C#N)c2nc3ccccc3[nH]2)Sc2c1nc[nH]c2=O
inactive: [1] -51.6% | [2] -27.9% | [3] -32% | [4] -32% | [5] -32.9% | [6] -49.8%

c1ccc(C2CCOCO2)cc1 (stereo not drawn)
inactive: [1] 14.4% | [2] 15.7% | [3] 15.8% | [4] 12.2% | [5] 5.7% | [6] 24.2%

O=Cc1cc2c(cc1-c1cc3c(cc1C=O)OCO3)OCO2
inactive: [1] -3.4% | [2] 8.25% | [3] 6.6% | [4] 9.85% | [5] 13.1% | [6] 0.75%

CCN(Cc1ccc(CN(CC)C(=O)c2sc3ccccc3c2Cl)cc1)C(=O)c1sc2ccccc2c1Cl
inactive: [1] -3.5% | [2] -19.6% | [3] -7.35% | [4] -1.4% | [5] -11.4% | [6] -4.55%

C/C=C(/C)C(=O)O[C@@H]1c2c(C)coc2C(=O)[C@@]2(OC(C)=O)CCC[C@@](C)(O)[C@@]12C
inactive: [1] 26.8% | [2] 9.55% | [3] 24.3% | [4] 22.6% | [5] 39.4% | [6] 43.9%

CC12OC(=O)C(C#N)C1(C)C1C(=O)CCCC12 (stereo not drawn)
inactive: [1] -2.8% | [2] -7.55% | [3] 7.4% | [4] 1.9% | [5] -0.3% | [6] -8.55%

CC(=O)[CH-]C(=O)c1ccccc1.CC(=O)[CH-]C(=O)c1ccccc1.CC[O-].O=C1C=C([O-])C(=O)c2ccccc21.[Ti+4]
inactive: [1] 25.4% | [2] 60.5% | [3] 63.5% | [4] 61.1% | [5] 59.9% | [6] 56.9%

Nc1cccc(CCc2nc(N)nc(N)c2-c2ccc(Cl)cc2)c1
inactive: [1] 0.6% | [2] 21.6% | [3] 13.8% | [4] 3.2% | [5] 8.85% | [6] -14.3%
